From the supplement of paper PMC12636033
± gives the standard deviation of the averaged measurements. The full ranking holds about 33,000 sequences; the median of “E-score (rank enrichment, -0.5 to 0.5)” is about -0.0068, and the highest 2% start at about 0.24. What follows is part of a selection rich in the highest values, with near analogues and random picks from the rest.

The sequences below were run on muMax20 (Max(13-93) K31hArg/K57hArg, M65Nle) (assay: PBM 8-mer E-score (E-score (rank enrichment, -0.5 to 0.5)); higher = stronger preferential binding).
Description: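 Protein binding microarray (universal PBM chip covering all 10-mers in fixed probe flanks) with chemically synthesized human Max(13-93) bHLH-LZ analogs (not full-length Max) bearing noncanonical residues (hArg, Tha, Aib, Nle at 65) and aromatic Cys staples. Read-out per 8-mer (and its reverse complement): E-score (rank-based enrichment, -0.5 to 0.5) and Z-score of median probe intensity.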

| Sequence | PBM 8-mer E-score |
| --- | --- |
| GATGCTAA | -0.0557 ± 0.067 |
| GTCGTACA | 0.242 ± 0.13 |
| CAATATTA | 0.221 ± 0.056 |
| AATATAGA | 0.292 ± 0.049 |
| AATCAACA | 0.256 ± 0.032 |
| AGTTGAAG | 0.0533 ± 0.067 |
| GAACCGAA | 0.0388 ± 0.025 |
| TACACCAA | -0.0765 ± 0.027 |
| CGAGTACC | -0.134 ± 0.016 |
| ACAGAGGG | -0.155 ± 0.0044 |
| AAGTGTGA | 0.0524 ± 0.053 |
| CGGGCGAG | -0.112 ± 0.12 |
| CAATAAAA | 0.197 ± 0.038 |
| ACGTGAGG | 0.111 ± 0.1 |
| ACAATACA | 0.191 ± 0.02 |
| ATTCCACA | 0.101 ± 0.1 |
| GTAATTTA | 0.0797 ± 0.016 |
| GGGCTTGA | -0.165 ± 0.025 |
| ATGTAAAG | 0.244 ± 0.038 |
| AAAACCTC | 0.104 ± 0.039 |
| GTGAATTA | 0.191 ± 0.067 |
| GGGCCCCC | -0.386 ± 0.075 |
| ATAATACC | 0.261 ± 0.049 |
| CCATAGTA | 0.0366 ± 0.064 |
| AGCGATTC | -0.0904 ± 0.024 |

| Sequence | PBM 8-mer E-score |
| --- | --- |
| GGGATGGA | 0.0386 ± 0.042 |
| TCGTGGCA | 0.164 ± 0.017 |
| CAATTTGA | 0.246 ± 0.051 |
| AATAGGTG | 0.119 ± 0.0048 |
| GCGTCAAA | -0.0402 ± 0.15 |
| AATGCGAT | 0.019 ± 0.029 |
| AGTCCTAG | -0.0808 ± 0.069 |
| CGCGTGAG | 0.122 ± 0.034 |
| CACGTGTA | 0.444 ± 0.054 |
| CTAATATA | 0.214 ± 0.0087 |
| ATATGCCG | 0.0671 ± 0.1 |
| AACATAAG | 0.13 ± 0.07 |
| ACTGCCAG | -0.0897 ± 0.06 |
| GGTGTGTA | 0.159 ± 0.11 |
| CACGCGAG | 0.0936 ± 0.048 |
| ATCTTGAC | 0.00194 ± 0.029 |
| AAAGAAAA | 0.263 ± 0.074 |
| AGTAACAT | 0.289 ± 0.038 |
| TATGAATA | 0.159 ± 0.029 |
| ATTTTATA | 0.231 ± 0.038 |
| ATACCAAC | 0.271 ± 0.01 |
| ACATGCAT | 0.294 ± 0.053 |
| ATTAAAAA | 0.0946 ± 0.0066 |
| ATAGCTGG | -0.243 ± 0.062 |
| CCTTCGAC | -0.147 ± 0.0063 |

| Sequence | PBM 8-mer E-score |
| --- | --- |
| GATATACA | 0.0962 ± 0.0042 |
| CTACTTCA | 0.00799 ± 0.001 |
| AGGTGTTC | 0.157 ± 0.0061 |
| TAAGTGTA | 0.159 ± 0.064 |
| CTATATGA | 0.109 ± 0.074 |
| ACCAATTA | 0.247 ± 0.095 |
| AAAATACA | 0.159 ± 0.058 |
| TTGTAAAA | 0.24 ± 0.053 |
| GTTCACAA | -0.0567 ± 0.038 |
| ATTCGTGC | 0.0424 ± 0.086 |
| CGCTCTCC | -0.192 ± 0.091 |
| AAGATATA | 0.26 ± 0.041 |
| CTTATTTA | 0.0812 ± 0.083 |
| CAATACCA | 0.149 ± 0.042 |
| CATTAATA | 0.188 ± 0.011 |
| ACGGTGTG | -0.143 ± 0.056 |
| AGTCGACT | 0.176 ± 0.13 |
| ATTCTAGC | -0.0188 ± 0.08 |
| ACGGTGCG | -0.17 ± 0.023 |
| ATACTGAA | 0.0687 ± 0.079 |
| CATGAATA | 0.192 ± 0.13 |
| GACGATAA | 0.0693 ± 0.077 |
| ACGTGTCG | 0.237 ± 0.075 |
| ACCCCTCC | 0.155 ± 0.011 |
| ATAAACAC | 0.164 ± 0.11 |

| Sequence | PBM 8-mer E-score |
| --- | --- |
| AACTGAAA | 0.146 ± 0.092 |
| AGTATATA | 0.277 ± 0.12 |
| CTCAGAGC | -0.28 ± 0.041 |
| AAACGAGA | 0.18 ± 0.13 |
| CCGATGGA | -0.246 ± 0.043 |
| ATGTGGCA | 0.0287 ± 0.095 |
| ACTCCATG | -0.0772 ± 0.0052 |
| AGGCGCGG | -0.125 ± 0.07 |
| GTTAAATA | 0.283 ± 0.032 |
| ATGTAGAG | 0.04 ± 0.13 |
| AATAAATT | 0.213 ± 0.037 |
| ACACGTGG | 0.446 ± 0.062 |
| AAAGCGCA | 0.0206 ± 0.012 |
| ACGTGTAT | 0.386 ± 0.031 |
| TATATATA | 0.228 ± 0.091 |
| CGCTTCAC | -0.106 ± 0.011 |
| AACCGCAC | 0.0872 ± 0.056 |
| ATGCTCGA | 0.0908 ± 0.059 |
| CTCTTGAC | -0.0583 ± 0.0029 |
| CCACGTTA | 0.246 ± 0.059 |
| ACCAACAC | 0.174 ± 0.0053 |
| AAAACTTT | 0.133 ± 0.058 |
| AATTGATC | 0.0857 ± 0.087 |
| ATCTTGAA | 0.0915 ± 0.096 |
| AGATGGTG | -0.0739 ± 0.067 |

| Sequence | PBM 8-mer E-score |
| --- | --- |
| ACATGGTC | 0.245 ± 0.08 |
| CGACAGCG | -0.213 ± 0.1 |
| CTCATGTA | 0.0357 ± 0.054 |
| ACATAGTA | 0.0946 ± 0.04 |
| GACGTGGA | 0.04 ± 0.064 |
| ACACATTC | -0.0504 ± 0.14 |
| AACATAAT | 0.31 ± 0.035 |
| ATGTCCGC | -0.126 ± 0.088 |
| GGGTGGTA | -0.00184 ± 0.074 |
| CAAGTCGC | -0.102 ± 0.035 |
| TCACATGA | 0.173 ± 0.029 |
| GCGCCTCA | -0.0397 ± 0.1 |
| CTCGACGA | -0.142 ± 0.024 |
| AGGTTTCA | -0.031 ± 0.018 |
| CCCGCAGC | -0.278 ± 0.086 |
| ATTCATTG | 0.148 ± 0.014 |
| CACATGGC | 0.269 ± 0.088 |
| CATGTTAC | 0.123 ± 0.025 |
| AGTACTAC | 0.28 ± 0.035 |
| CCTTGTAC | 0.176 ± 0.15 |
| AAATACAT | 0.259 ± 0.061 |
| CACGTTTA | 0.0929 ± 0.011 |
| CATGGACG | 0.0146 ± 0.1 |
| GCATGGTA | 0.142 ± 0.082 |
| GGAAAGGA | -0.246 ± 0.099 |

| Sequence | PBM 8-mer E-score |
| --- | --- |
| ACAACATC | 0.0572 ± 0.022 |
| AAGATGTA | 0.237 ± 0.094 |
| AAATTCCA | 0.254 ± 0.0063 |
| GGAAACAA | 0.0706 ± 0.057 |
| AAAATTTG | 0.12 ± 0.17 |
| AATTATAA | 0.189 ± 0.036 |
| CGATATTA | 0.267 ± 0.038 |
| ACAAAGAC | 0.226 ± 0.034 |
| ATAATCGG | 0.137 ± 0.011 |
| ATTAATAC | 0.266 ± 0.021 |
| GCTTTTAA | 0.00199 ± 0.15 |
| AATTGCTC | -0.0189 ± 0.0015 |
| CTCACGGA | -0.205 ± 0.023 |
| GAAAAATA | 0.158 ± 0.027 |
| ACCCACGC | 0.109 ± 0.027 |
| CAAGCTGA | -0.175 ± 0.11 |
| AGTCGTGC | -0.11 ± 0.024 |
| ACATATCG | 0.046 ± 0.074 |
| ATTACTAG | -0.00293 ± 0.05 |
| CTACTATC | 0.132 ± 0.0082 |
| ATAAATAG | 0.167 ± 0.075 |
| TAAATGAA | 0.114 ± 0.11 |
| CAAGTGTA | 0.244 ± 0.042 |
| GACGTGCC | -0.0314 ± 0.077 |
| TAGTTATA | 0.288 ± 0.068 |

| Sequence | PBM 8-mer E-score |
| --- | --- |
| CATAAAAG | 0.138 ± 0.11 |
| CTACGTGA | -0.0185 ± 0.092 |
| CCTCGATC | -0.0647 ± 0.046 |
| CCATGATA | 0.0877 ± 0.047 |
| ATCTCAAT | 0.0437 ± 0.22 |
| AGCCGTTG | -0.0362 ± 0.068 |
| GAATGTAC | -0.0364 ± 0.078 |
| GTATAACA | 0.228 ± 0.019 |
| CGTCCTGC | -0.0779 ± 0.08 |
| ATTAAGCA | 0.105 ± 0.11 |
| CGTGCTAA | -0.0595 ± 0.097 |
| CCCATGCA | 0.133 ± 0.01 |
| GAACCTAC | -0.16 ± 0.037 |
| GAAGAGGC | -0.108 ± 0.083 |
| GCGCTACA | -0.0407 ± 0.037 |
| TAATAACA | 0.124 ± 0.0069 |
| CCTCCACG | -0.0554 ± 0.048 |
| CTACCTGC | -0.0986 ± 0.014 |
| ATGTAACG | 0.122 ± 0.029 |
| ATCAATTG | 0.262 ± 0.073 |
| CCAATAAG | -0.0178 ± 0.017 |
| ATCTACTA | 0.2783 ± 0.0027 |
